Results published in the supplement of paper PMC7801607.

These compounds were tested on Plasmodium berghei ANKA liver stage in HepG2-A16-CD81 (assay: % inhibition of liver stage parasite viability (luciferase); higher = more inhibition). Settings: 5 µM; 48 h.
Description: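 Single-concentration screen of the MMV Pandemic Response Box. P. falciparum NF54 asexual blood stages: pLDH assay, 72 h at 37 °C, 2 and 20 µM, n=2. Stage IV/V gametocytes (NF54): luciferase reporter (NF54-Pfs16-GFP-Luc, 48 h), ATP bioluminescence (24 h) and PrestoBlue (48 h) at 1 and 5 µM, n=1. P. berghei liver stage (luciferase in HepG2-A16-CD81, 48 h post infection) at 5 µM, n=4. All normalised to DMSO and kill controls as % inhibition.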

Row | Compound | % inhibition of liver stage parasite viability [%]
1 | CC(=O)NC[C@H]1CN(c2ccc(N3CCSCC3)c(F)c2)C(=O)O1 | 50.2
2 | C=C(C)n1c(=O)n(Cc2ccccc2C)c2ccccc21 | 19.1
3 | O=C(NCc1ccc2c3c(cccc13)C(=O)N2)c1cccs1 | 17.9
4 | CC(C)(C)c1cccc(-c2nc3cc(C(=N)N)ccc3[nH]2)c1O | 26.2
5 | Cc1cc(CCCOc2c(C)cc(-c3noc(C(F)(F)F)n3)cc2C)on1 | -23.2
6 | Clc1ccc(Cn2c(CN3CCCC3)nc3ccccc32)cc1 | 22.9
7 | CN(C)[C@@H]1C(=O)C(C(N)=O)=C(O)[C@@]2(O)C(=O)C3=C(O)c4c(O)c(NC(=O)CN5CCCC5)cc(F)c4C[C@H]3C[C@@H]12 | -4.53
8 | CCOCc1nc2c(N)nc3ccccc3c2n1CC(C)(C)O | 18.3
9 | NC(=O)c1[nH]c2ccc(S(N)(=O)=O)cc2c1-c1ccccc1 | 21.9
10 | O=C(O)[C@H]1C2CCC(CC2)[C@@H]1Nc1nc(-c2c[nH]c3ncc(F)cc23)ncc1F | 34
11 | C[C@@H](O)[C@H](N)C(=O)NS(=O)(=O)c1cccc(-c2ccc3[nH]ncc3c2)c1 | 31.2
12 | COC1CC2CCC(C)C(O)(O2)C(=O)C(=O)N2CCCCC2C(=O)OC(C(C)CC2CCC(OCCO)C(OC)C2)CC(=O)C(C)/C=C(\C)C(O)C(OC)C(=O)C(C)CC(C)/C=C/C=C/C=C/1C (stereo not given) | 0.0625
13 | CCCC(=O)OCCc1ccccc1 | -8.54
14 | CC(C)(C)NC(=O)N[C@H](C(=O)N1C[C@H]2[C@@H]([C@H]1C(=O)NC(CC1CCC1)C(=O)C(N)=O)C2(C)C)C(C)(C)C (stereo not given in full) | -15.2
15 | Nc1cccc(-c2nc(N)nc(NC3Cc4ccccc4C3)n2)c1 | -38.1
16 | C=CCc1cc(Cc2cnc(N)nc2N)cc(OC)c1O | 68.4
17 | CCc1nc2ccc(Cl)cn2c1C(=O)NCc1ccc(N2CCC(c3ccc(OC(F)(F)F)cc3)CC2)cc1 | 72.1
18 | N[C@H](CCC(=O)N[C@@H](Cc1c[nH]c2ccccc12)C(=O)O)C(=O)O | 21.3
19 | CC(=O)Oc1ccccc1C(=O)Nc1ncc([N+](=O)[O-])s1 | 65.9
20 | O=C(N[C@H](CCS)C(=O)N[C@H](Cc1ccccc1)C(=O)O)c1cc2ccccc2[nH]1 | 5.97

Row | Compound | % inhibition of liver stage parasite viability [%]
21 | O=C(NN1C(=O)[C@@H]2C3C=CC([C@H]4C[C@@H]34)[C@@H]2C1=O)c1ccc(C(F)(F)F)cc1 | 26.8
22 | NC(=O)c1cnc2ccc(S(=O)(=O)c3ccccc3)cc2c1Nc1ccc(O)cc1 | 53.1
23 | Cc1ccc(NC(=O)c2ccc(CN3CCN(C)CC3)cc2)cc1Nc1nccc(-c2cccnc2)n1 | 8.45
24 | CN(C)CCCNC(=O)c1ccc(-c2cc(O)c3ncccc3c2)cc1 | 24.5
25 | CSc1ccc2c(c1)C(N1CCN(C)CC1)Cc1ccccc1S2 (stereo not given) | 23
26 | O=C(N[C@H](Cc1cccc2ccccc12)C(=O)NCCc1c[nH]cn1)C1Cc2ccccc2C1 | 21.8
27 | COc1cc(C(C(=O)NC2CCCCC2)N(C(=O)Cc2c[nH]c3ccccc23)c2ccc(C(C)C)cc2)cc(OC)c1OC (stereo not given) | 18.7
28 | O=C(Cc1ccccc1F)Nc1nc2ccccc2[nH]1 | -7.69
29 | Cc1ccc(NC(=O)c2cc(Cl)ccc2O)cc1 | 78.5
30 | c1ccc(Cn2c(-c3ccccn3)nc3ccccc32)cc1 | -11
31 | Cc1[nH]c2ccccc2c1CCNCc1ccc(/C=C/C(=O)NO)cc1 | 72.8
32 | NC(=S)N/N=C/c1ncccc1N | 63.5
33 | N#Cc1cc([N+](=O)[O-])ccc1Oc1ccccc1Cl | 12.4
34 | CC(C)(C)c1ccc(C(Cn2cccc(C(F)(F)F)c2=O)NC2Cc3ccccc3C2)cc1 (stereo not given) | 2.01
35 | CCn1cc(C(=O)O)c(=O)c2cc(F)c(N3CCNC(C)C3)c(F)c21 (stereo not given) | 22.1
36 | CC(C)(C)NC(=O)[C@@H]1CN(Cc2cnc3occc3c2)CCN1C[C@@H](O)C[C@@H](Cc1ccccc1)C(=O)N[C@H]1c2ccccc2C[C@H]1O | 36
37 | N=C(N)NCCCCC(=O)Nc1cc(C(F)(F)F)cc(NC(=O)c2cc(C(=O)Nc3cc(C(F)(F)F)cc(NC(=O)CCCCNC(=N)N)c3O[C@@H]3CCNC3)ncn2)c1O[C@@H]1CCNC1 | 35.9
38 | COc1ccc(NC(=O)CC2Sc3ncnn3C2=O)cc1 (stereo not given) | 34.5
39 | C[C@H](Cn1cnc2c(N)ncnc21)OCP(=O)(O)O | 9.32
40 | NC(=O)C(c1ccccc1)(c1ccccc1)[C@H]1CCCN(CCc2ccc3c(c2)CCO3)C1 | 48.5
